The list is not random: actives were taken first. Their share in the collection is about 2.3%.
Rpn11 inh: Rpn11 (PSMD14) deubiquitinase inhibitors, primary screen, biochemical, fluorescence polarization, uHTS. 26S proteasome non-ATPase regulatory subunit 14 (Homo sapiens), O00487. hit rate 0.59% among 360,000. AID 588493, 2011. inhibition, % at 20 µM. human 26S proteasome, Ub4-pepOG fluorescence polarization; 20S core pre-blocked with epoxomicin;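 active = inhibition at 20 µM, scaled to each plate's controls, above about 33%, limit read from the data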
Target sequence (O00487 whole entry, looked up): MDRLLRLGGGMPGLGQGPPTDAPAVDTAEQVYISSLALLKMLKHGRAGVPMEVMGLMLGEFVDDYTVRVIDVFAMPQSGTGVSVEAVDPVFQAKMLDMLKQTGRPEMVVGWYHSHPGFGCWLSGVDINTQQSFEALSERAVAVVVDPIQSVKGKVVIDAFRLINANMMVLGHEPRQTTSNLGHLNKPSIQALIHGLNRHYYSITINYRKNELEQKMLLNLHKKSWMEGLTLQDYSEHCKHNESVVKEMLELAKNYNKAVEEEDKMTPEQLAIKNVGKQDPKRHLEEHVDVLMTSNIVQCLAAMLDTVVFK
TPT1 inh: Candida albicans TPT1 enzyme inhibitors, primary screen, biochemical, fluorescence polarization; tRNA 2'-phosphotransferase TPT1 (Candida albicans SC5314); recombinant caTPT1, FP RNA substrate dephosphorylation; inhibition, % at 5 µM; hit rate 0.81% among 300,000;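 active = inhibition above the mean of all tested compounds plus 3 SD, set per screening campaign, cut at about 24% in these data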
IDE cell activ: human IDE activators in live cells, primary screen, fluorescence polarization, HEK cells, FAbeta-B substrate | Insulin-degrading enzyme (Homo sapiens), P14735 | FAbeta-B cleavage; 0% vehicle, 100% cell-free pure enzyme wells | activation, % at 5.96 µM | hit rate 0.073% among 340,000 | AID 493087, 2011;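 active = activation above the mean of all tested compounds plus 3 SD, set per screening campaign, cut at about 17% in these data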
Calb FLC: C. albicans growth inhibition with fluconazole, primary screen, CaCi-2 strain, Alamar Blue fluorescence. C. albicans CaCi-2 (fluconazole-resistant clinical isolate) + fluconazole, 48 h. hit rate 0.57% among 300,000. growth inhibition, % (no concentration beside the values). AID 1979, 2009;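 active = growth inhibition above about 58% in most replicates, limit read from the data, passing the limit was not always enough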;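 note: all wells also contain fluconazole at 8 µg/ml as a sub-toxic cotreatment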
IDE cell inh: human IDE inhibitors in live cells, primary screen, fluorescence polarization, HEK cells, FAbetaB substrate; Insulin-degrading enzyme (Homo sapiens), P14735; FAbetaB cleavage; inhibition, % at 5.59 µM; hit rate 0.41% among 320,000;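 active = percent inhibition above the average of all tested compounds plus 3 SD, set per screening campaign, cut at about 16% in these data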;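 note: IDE supplied by intact live HEK cells; FP after avidin binding of uncleaved biotin substrate so inhibition keeps polarization high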
Rin1-Abl PPI inh: inhibitors of Rin1-Abl protein binding, primary screen, biochemical, TR-FRET. Tyrosine-protein kinase ABL1 (Homo sapiens) + Ras and Rab interactor 1 (Homo sapiens), …. inhibition, % at 7.35 µM. hit rate 0.4% among 360,000. AID 588664, 2011; in the data active = inhibition above about 5%, passing the limit was not always enough
IDE inh confirm: human IDE inhibitors in live cells, confirmation, fluorescence polarization, HEK cells, FAbetaB substrate | shares compounds with IDE cell inh | FAbetaB cleavage | inhibition, % at 5.59 µM | hit rate 51% among 1,200 | AID 435028, 2010;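 active = mean inhibition across triplicate wells above the cutoff set by the earlier primary insulin-degrading enzyme screen, cut at about 16% in these data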
HEK cytotox: cytotoxicity in HEK cells, cytotoxicity control for IDE inhibitor project, cell-based, luminescence | HEK293 cytotoxicity, ATP luminescence | shares compounds with IDE cell inh | hit rate 28% among 1,200 | inhibition, % at 5.59 µM; in the data active = inhibition above about 22%
Large screens that a line does not name were inactive (follow-up assays come after a bar, where shown).

COC(=O)Nc1ccc(S(=O)(=O)N2CCCC(C(=O)NCC3CCCO3)C2)cc1 (stereo not drawn)	none (no result: TPT1 inh, Calb FLC)
COc1ccc(NC(=O)c2cc3c(Cl)nc4ccccc4c3s2)cc1OC	IDE cell inh 19 | IDE inh confirm inactive | HEK cytotox inactive
COc1cccc(/C=N/n2c(SC)nnc2-c2ccccc2)c1OC	none
Cc1ccc(/C=C2\SC(=S)N(CCCC(=O)Nc3ccccc3C(=O)O)C2=O)cc1	none
Cc1cccc2sc(NNC(=O)c3cc(=O)c4ccccc4o3)nc12	none
CCOC(=O)N1CCN(CC(O)COc2ccc(-c3ccccc3)cc2)CC1 (stereo not drawn)	IDE cell inh 16.6 | IDE inh confirm inactive | HEK cytotox inactive
C[C@@H]1C=C(C(=O)NCc2nc3ccccc3[nH]2)O[C@H](OCCCCO)C1	IDE cell inh 17.0 | IDE inh confirm inactive | HEK cytotox inactive
O=C(N/N=C/c1cccnc1)c1cccc(NC(=O)c2cccc(Br)c2)c1	IDE cell inh 25 | IDE inh confirm 17 | HEK cytotox inactive
Cc1ccc(C(=O)C(OC(=O)CNC(=O)c2ccc(Cl)cc2)c2ccccc2)cc1 (stereo not drawn)	IDE cell inh 17 | IDE inh confirm inactive | HEK cytotox inactive
Cc1cccc(C)c1OCc1cc(C(=O)N2CCNC(=O)C2)no1	none
CCCCNc1c2c3c(cccc3n(C)c1=O)C(=O)c1ccccc1-2	IDE cell activ 30, IDE cell inh 103 | IDE inh confirm 26 | HEK cytotox 32
S=c1[nH]nc(Nc2cccc(Cl)c2)s1	IDE cell inh 17 | IDE inh confirm inactive | HEK cytotox inactive
Cc1cccc(N2C(=O)c3cccc4c(N(C)CCO)ccc(c34)C2=O)c1	IDE cell inh 79 | IDE inh confirm 110 | HEK cytotox inactive
COc1ccc(N2CCN(c3ncnc4c3[nH]c3ccccc34)CC2)cc1	IDE cell inh 34.9 | IDE inh confirm 41.6 | HEK cytotox 63.9
NS(=O)(=O)c1ccc(NC2=CC(=O)C(=O)c3ccccc32)cc1	none
CCCc1cc(=O)oc2c3c(cc(OCC(=O)NCc4ccncc4)c12)OC(C)(C)CC3	IDE cell inh 23 | IDE inh confirm inactive | HEK cytotox 25
N#Cc1cc2ccccc2n2nnnc12	none
COc1cc(/C=N\NC(=O)c2ccc(-c3ccccc3)cc2)cc(Br)c1O	IDE cell inh 21 | IDE inh confirm inactive | HEK cytotox inactive
O=c1c2[nH]c3ccc(Br)cc3c2ncn1CCCn1ccnc1	IDE cell inh 21 | IDE inh confirm inactive | HEK cytotox inactive
Cc1cccc(OCC(=O)Nc2ccc3nc(C)sc3c2)c1	none
COc1ccc(Cl)cc1Nc1nc(-c2sc(NC(=O)c3ccccc3)nc2C)cs1	none (no result: Rpn11 inh, IDE cell activ, Rin1-Abl PPI inh)
COc1ccc(Cc2nc3ccc(C(=O)NCC(C)(C)OC)cc3o2)cc1	none
COc1ccc(C(=O)/C(C#N)=N/Nc2ccccc2[N+](=O)[O-])cc1	none
O=C(NCCCN1CCOCC1)c1ccc2c(=O)n(-c3ccc(F)c(Cl)c3)c(=S)[nH]c2c1	none
CC(=O)Nc1cccc(C(=O)OCC(=O)N2CCN(C(=O)COC(=O)c3cccc(NC(C)=O)c3)CC2)c1	none (no result: TPT1 inh, Calb FLC, IDE cell inh)
CCN1C(=O)/C(=C/C=C2/Sc3ccc4ccccc4c3N2CCO)SC1=S	IDE cell inh 24 | IDE inh confirm inactive | HEK cytotox inactive
O=C(Nc1ccccc1Cl)N1CCCN(c2nc(-c3ccccc3)ns2)CC1	IDE cell inh 21 | IDE inh confirm inactive | HEK cytotox 31
C/C(CCC12CC3CC(CC(C3)C1)C2)=N\NC(N)=S	none

Screening results: PubChem BioAssay, several laboratories
